Test results from PubChem BioAssay (Tox21).
Inconclusive results are not listed. Entries that show only a call come without a potency. Unmarked numbers belong to inactive results. Active and inactive are the calls of the source. Calls follow the shape of the dose curve; as a rule, active = well fitted curve in the direction sought with a large enough effect in the repeat runs; inconclusive = weak or mixed curves; inactive = no such curve, though single readings can be large; an effect the other way counts as inactive or inconclusive.

Molecular target: Cytochrome P450 1A2 (Homo sapiens) (UniProt P05177)
Assay: Cytochrome P450 Family 1 Subfamily A Member 2 (CYP1A2) small molecule antagonists: luciferase reporter qHTS assay (AID 1671199)
Conditions: P450-Glo CYP1A2 enzyme, luciferin luminescence, 1 h; series mostly up to 115 µM
Outline: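 Read-out is luminescence from luciferin detection reagent (20 min) proportional to CYP1A2 activity; compounds in DMSO preincubated 10 min with enzyme and proluciferin substrate, then NADPH regeneration solution, 1 h, room temperature.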
Also: nearly all actives have a fitted effect of over 50% in size.
Potency is read from the fitted curve at half-maximal effect.

Chain of Cytochrome P450 1A2 (Homo sapiens) (P05177 whole entry, looked up): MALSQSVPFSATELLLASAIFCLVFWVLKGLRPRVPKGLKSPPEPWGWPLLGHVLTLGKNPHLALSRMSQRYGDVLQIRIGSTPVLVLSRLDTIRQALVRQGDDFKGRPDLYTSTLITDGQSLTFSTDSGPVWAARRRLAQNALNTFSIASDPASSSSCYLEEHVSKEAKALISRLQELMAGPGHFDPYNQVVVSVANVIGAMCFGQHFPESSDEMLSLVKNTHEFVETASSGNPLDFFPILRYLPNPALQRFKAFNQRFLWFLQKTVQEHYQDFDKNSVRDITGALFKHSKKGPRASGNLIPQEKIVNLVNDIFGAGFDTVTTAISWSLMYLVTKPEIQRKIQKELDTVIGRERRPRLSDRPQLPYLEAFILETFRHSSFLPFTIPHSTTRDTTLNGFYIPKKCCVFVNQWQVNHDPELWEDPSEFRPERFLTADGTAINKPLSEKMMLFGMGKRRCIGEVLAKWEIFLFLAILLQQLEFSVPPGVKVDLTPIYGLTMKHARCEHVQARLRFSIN

Structure (SMILES)	Potency
COC(=O)/C=C/C(C)=C\C=C\C(C)=C\C=C\C=C(C)\C=C\C=C(C)\C=C\C(=O)O	inactive
CC(C)(C)c1cc(C=O)cc(C(C)(C)C)c1O	inactive
CCN(CCCCOC(=O)c1ccc(OC)c(OC)c1)C(C)Cc1ccc(OC)cc1 (stereo not given)	inactive
CC/C=C\CCO	inactive
C=C(C)C(=O)OCCCCCCCCCCOC(=O)C(=C)C	44.8 µM (active)
O=C1c2ccccc2C(=O)C1c1ccc2cc(S(=O)(=O)O)cc(S(=O)(=O)O)c2n1	43.2 µM (active)
CC1(COc2ccc(CC3SC(=O)NC3=O)cc2)CCCCC1 (stereo not given)	inactive
NC(=O)c1ccccc1C(N)=O	28.4 µM (active)
O=C(Cl)c1ccc(F)c(Cl)c1	inactive
O=c1c2ccccc2oc2ccccc12	0.564 µM (active)
O=C(O)c1ccccc1-n1cc(C(=O)O)c(=O)c2cc(Nc3c(F)cc(F)cc3Cl)c(Cl)cc21	inactive
C=CC(O)CCCCC (stereo not given)	inactive
CCCCOC(=O)CC#N	7.44 µM (active)
Cc1cc(SC2=C(O)C[C@@](CCc3ccc(N)cc3)(C(C)C)OC2=O)c(C(C)(C)C)cc1CO	inactive
CCCCCCCCCCCCSC#N	7.96 µM (active)
CC(CN=Cc1ccccc1O)N=Cc1ccccc1O (stereo not given)	20 µM (active)
CC(C)=CCCC(C)C=O (stereo not given)	inactive
Cc1nc2sccn2c(=O)c1CCN1CCC(=C(c2ccc(F)cc2)c2ccc(F)cc2)CC1	inactive
Nc1nc(Cl)nc2c1ncn2[C@H]1C[C@H](O)[C@@H](CO)O1	28.1 µM (active)
Nc1ccccc1Nc1ccccc1	7.12 µM (active)
OCCc1ccncc1	22.4 µM (active)
CCCCCCCCCCCCCCCCN	inactive
Oc1ccc(CCNCCCCCCNCCc2ccccc2)cc1O	inactive

Molecular target: Voltage-gated inwardly rectifying potassium channel KCNH2 (Homo sapiens) (UniProt Q12809)
Assay: Human Ether-a-go-go-Related Gene (hERG) channel small molecule antagonists: fluorescence cell-based qHTS assay (AID 1671200);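 as to activity change, negative = inhibition: hERG-expressing U2OS cells given a thallium stimulus after FluxOR II dye loading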
Conditions: hERG-U2OS cells, FluxOR thallium flux fluorescence; series mostly up to 76.8 µM
Outline: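 Read-out: thallium influx as a surrogate for potassium, tracked as fluorescence (480 nm ex/540 nm em) every second for 2 min after Stimulus Buffer addition in dye-loaded hERG-U2OS cells.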

Chain of Voltage-gated inwardly rectifying potassium channel KCNH2 (Homo sapiens) (Q12809 whole entry, looked up): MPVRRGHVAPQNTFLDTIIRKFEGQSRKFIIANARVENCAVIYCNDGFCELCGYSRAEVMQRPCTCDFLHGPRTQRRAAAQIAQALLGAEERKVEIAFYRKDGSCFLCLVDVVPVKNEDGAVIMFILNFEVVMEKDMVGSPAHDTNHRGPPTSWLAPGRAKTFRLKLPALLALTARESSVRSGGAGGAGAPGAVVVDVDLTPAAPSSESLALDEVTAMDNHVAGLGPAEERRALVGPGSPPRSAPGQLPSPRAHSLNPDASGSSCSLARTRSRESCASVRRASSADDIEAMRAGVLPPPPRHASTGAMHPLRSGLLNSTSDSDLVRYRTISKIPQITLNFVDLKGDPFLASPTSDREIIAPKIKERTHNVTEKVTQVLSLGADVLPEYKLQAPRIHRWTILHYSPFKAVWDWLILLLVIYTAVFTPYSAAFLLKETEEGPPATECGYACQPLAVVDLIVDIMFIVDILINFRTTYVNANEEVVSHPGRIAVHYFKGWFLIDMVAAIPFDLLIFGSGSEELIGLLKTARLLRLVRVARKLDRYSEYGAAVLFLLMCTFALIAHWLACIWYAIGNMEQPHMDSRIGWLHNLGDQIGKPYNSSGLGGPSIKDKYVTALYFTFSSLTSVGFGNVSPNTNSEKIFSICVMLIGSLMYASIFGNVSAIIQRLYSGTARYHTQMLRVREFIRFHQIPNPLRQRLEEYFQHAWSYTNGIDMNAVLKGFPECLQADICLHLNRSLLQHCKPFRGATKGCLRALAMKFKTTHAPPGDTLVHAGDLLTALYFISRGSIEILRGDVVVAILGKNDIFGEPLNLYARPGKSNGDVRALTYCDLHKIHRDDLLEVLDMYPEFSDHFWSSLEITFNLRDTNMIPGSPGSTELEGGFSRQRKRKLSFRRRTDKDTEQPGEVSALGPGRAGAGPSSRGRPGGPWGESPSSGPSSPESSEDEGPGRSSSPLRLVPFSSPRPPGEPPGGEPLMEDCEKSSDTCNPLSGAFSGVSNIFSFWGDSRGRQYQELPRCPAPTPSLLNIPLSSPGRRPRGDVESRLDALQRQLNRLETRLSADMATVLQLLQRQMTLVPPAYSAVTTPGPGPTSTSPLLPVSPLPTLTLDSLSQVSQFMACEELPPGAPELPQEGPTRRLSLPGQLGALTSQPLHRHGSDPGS

Structure (SMILES)	Potency	activity change, negative = inhibition
O=C(O)c1cccnc1Nc1cccc(C(F)(F)F)c1	inactive	–
COC(=O)/C=C/C(C)=C\C=C\C(C)=C\C=C\C=C(C)\C=C\C=C(C)\C=C\C(=O)O	inactive	–
CC(C)(C)c1cc(C=O)cc(C(C)(C)C)c1O	inactive	–
CCN(CCCCOC(=O)c1ccc(OC)c(OC)c1)C(C)Cc1ccc(OC)cc1 (stereo not given)	3.38 µM (active)	–
CC/C=C\CCO	inactive	–
c1ccc(-c2ccc(-c3ccccc3)cc2)cc1	–	1.54% [at 15.8 µM]
O=C1c2ccccc2C(=O)C1c1ccc2cc(S(=O)(=O)O)cc(S(=O)(=O)O)c2n1	inactive	–
C=CC(=O)NC(C)(C)C	inactive	–
CC1(COc2ccc(CC3SC(=O)NC3=O)cc2)CCCCC1 (stereo not given)	inactive	–
NC(=O)c1ccccc1C(N)=O	inactive	–
CC(=O)Nc1ccccc1O	inactive	–
O=C(Cl)c1ccc(F)c(Cl)c1	inactive	–
O=c1c2ccccc2oc2ccccc12	inactive	–
CC(C)(Cc1c[nH]c2ccccc12)NCC(O)COc1ccccc1C#N (stereo not given)	8.49 µM (active)	–
O=C(O)c1ccccc1-n1cc(C(=O)O)c(=O)c2cc(Nc3c(F)cc(F)cc3Cl)c(Cl)cc21	inactive	–
CC(Cc1ccccc1)(NC(=O)CN)c1ccccc1 (stereo not given)	inactive	–
C=CC(O)CCCCC (stereo not given)	inactive	–
O=C(O)c1ccncc1	inactive	–
Nc1ncnc2c1ncn2[C@@H]1O[C@H](CO)[C@@H](O)[C@H]1O	inactive	–

Structure (SMILES)	Potency	activity change, negative = inhibition
CCCCOC(=O)CC#N	inactive	–
Cc1cc(SC2=C(O)C[C@@](CCc3ccc(N)cc3)(C(C)C)OC2=O)c(C(C)(C)C)cc1CO	inactive	–
C=C[Si](OCC)(OCC)OCC	inactive	–
CCCCCCCCCCCCSC#N	inactive	–
CC(CN=Cc1ccccc1O)N=Cc1ccccc1O (stereo not given)	inactive	–
O=Cc1ccc([N+](=O)[O-])cc1	inactive	–
CC(C)=CCCC(C)C=O (stereo not given)	inactive	–
Cc1ccc2c(Cl)cc(Cl)c(O)c2n1	inactive	–
Cc1nc2sccn2c(=O)c1CCN1CCC(=C(c2ccc(F)cc2)c2ccc(F)cc2)CC1	0.213 µM (active)	–
Nc1nc(Cl)nc2c1ncn2[C@H]1C[C@H](O)[C@@H](CO)O1	inactive	–
CCn1nc(Cc2ccccc2)cc1C1CCN(C[C@H]2C[C@H](N(C)[C@@H](C(=O)O)C(C)C)C[C@@H]2c2cccc(F)c2)CC1	13.8 µM (active)	–
O=S(=O)(O)c1cc(Cl)c(Cl)cc1Cl	inactive	–
Nc1ccccc1Nc1ccccc1	inactive	–
Cc1c(Nc2ncccc2C(=O)O)cccc1C(F)(F)F	inactive	–
OCCc1ccncc1	inactive	–
CC1=CC(=C(c2ccc(N)cc2)c2ccc(N)cc2)C=CC1=N	–	-5.88% [at 6.97 µM]
CCCCCCCCCCCCCCCCN	inactive	–
Oc1ccc(CCNCCCCCCNCCc2ccccc2)cc1O	inactive	–
